Data published in PubChem BioAssay AID1159580 (chemical genetic matrix, 2015).
Several values for one entry are separate records, joined by “and”; a condition that tells them apart may be missing. Equal entries are not always repeated. Screen size: about 5,500 compounds; about 2,000 (36%) were called active. About 18% were inconclusive and are not listed. Rule as the data show it: active = normalized growth mostly below about 0.91 (no sharp cut-off); inconclusive = no clear call, values can overlap the other calls; inactive = mostly above about 0.92. This is one part of the list.

Assay: chemical genetic growth profiling, strain panel (AID 1159580);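 also: tested at 20 µM; growth read once vehicle control cultures reached saturation at 30 °C; 1 = growth at the plate median or of vehicle wells; lower values mean less growth of the strain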
Settings: S. cerevisiae deletion strains, growth OD

Measured: normalized growth

CC(=O)[O][Hg][c]1ccccc1
active: locus YAL013W, strain DEP1, stronger effect = lower value 0.0588 | locus YAL021C, strain ccr4, stronger effect = lower value 0.0671 | locus YAL026C, strain drs2, stronger effect = lower value 0.0633 | locus YAL030W, strain snc1, stronger effect = lower value 0.0569 | locus YBL061C, strain skt5, stronger effect = lower value 0.0592 | locus YBR009C, strain hhf1, stronger effect = lower value 0.066 | locus YBR021W, strain FUR4, stronger effect = lower value 0.089 | locus YBR023C, strain chs3, stronger effect = lower value 0.0614 | locus YBR171W, strain sec66, stronger effect = lower value 0.0817 | locus YBR229C, strain ROT2, stronger effect = lower value 0.0467 | locus YBR231C, strain swc5, stronger effect = lower value 0.0619 | locus YBR279W, strain paf1, stronger effect = lower value 0.0597 | locus YCL011C, strain gbp2, stronger effect = lower value 0.0585 | locus YCL016C, strain dcc1, stronger effect = lower value 0.0648 | locus YCL029C, strain bik1, stronger effect = lower value 0.0611 | locus YCL061C, strain MRC1, stronger effect = lower value 0.066 | locus YCL069W, strain vba3, stronger effect = lower value 0.062 | locus YCR088W, strain abp1, stronger effect = lower value 0.0606 | locus YDL005C, strain med2, stronger effect = lower value 0.0736 | locus YDL035C, strain GPR1, stronger effect = lower value 0.0539 | locus YDL040C, strain nat1, stronger effect = lower value 0.0587 | locus YDL074C, strain BRE1, stronger effect = lower value 0.0962 | locus YDL101C, strain DUN1, stronger effect = lower value 0.0592 | locus YDL134C, strain PPH21, stronger effect = lower value 0.0501 | locus YDL185W, strain tfp1, stronger effect = lower value 0.0588 | locus YDL192W, strain arf1, stronger effect = lower value 0.0622 | locus YDR001C, strain nth1, stronger effect = lower value 0.0585 | locus YDR069C, strain doa4, stronger effect = lower value 0.063 | locus YDR101C, strain arx1, stronger effect = lower value 0.0626 | locus YDR137W, strain rgp1, stronger effect = lower value 0.0849 | locus YDR150W, strain NUM1, stronger effect = lower value 0.0584 | locus YDR159W, strain sac3, stronger effect = lower value 0.0919 | locus YDR162C, strain NBP2, stronger effect = lower value 0.0545 | locus YDR195W, strain ref2 0.124 | locus YDR297W, strain sur2, stronger effect = lower value 0.0565 | locus YDR318W, strain mcm21, stronger effect = lower value 0.0644 | locus YDR334W, strain swr1, stronger effect = lower value 0.0648 | locus YDR335W, strain msn5, stronger effect = lower value 0.0613 | locus YDR388W, stronger effect = lower value 0.0584 | locus YDR392W, strain spt3, stronger effect = lower value 0.1 | locus YDR502C, strain sam2, stronger effect = lower value 0.0611 | locus YEL003W, strain gim4, stronger effect = lower value 0.0567 | locus YEL037C, strain rad23, stronger effect = lower value 0.0594 | locus YEL061C, strain CIN8 (second series), stronger effect = lower value 0.0646 | locus YEL061C, strain CIN8, stronger effect = lower value 0.0509 | locus YER015W, strain faa2, stronger effect = lower value 0.0603 | locus YER016W, strain bim1, stronger effect = lower value 0.0596 | locus YER110C, stronger effect = lower value 0.079 | locus YER111C, strain swi4, stronger effect = lower value 0.0727 | locus YER155C, strain BEM2 (second series), stronger effect = lower value 0.0919 | locus YER155C, strain BEM2, stronger effect = lower value 0.066 | locus YER167W, strain BCK2, stronger effect = lower value 0.0545 | locus YFR010W, strain ubp6, stronger effect = lower value 0.0677 | locus YGL078C, strain dbp3, stronger effect = lower value 0.0571 | locus YGL086W, strain mad1, stronger effect = lower value 0.0571 | locus YGL167C, strain pmr1, stronger effect = lower value 0.073 | locus YGL173C, strain kem1, stronger effect = lower value 0.0683 | locus YGL227W, strain vid30, stronger effect = lower value 0.0651 | locus YGL240W, strain doc1, stronger effect = lower value 0.077 | locus YGL248W, strain PDE1, stronger effect = lower value 0.0503 | locus YGL253W, strain hxk2, stronger effect = lower value 0.055 | locus YGR078C, strain PAC10, stronger effect = lower value 0.0552 | locus YGR135W, strain pre9, stronger effect = lower value 0.0651 | locus YGR229C, strain SMI1, stronger effect = lower value 0.0631 | locus YGR252W, strain gcn5, stronger effect = lower value 0.166 | locus YHR013C, strain ard1, stronger effect = lower value 0.105 | locus YHR027C, strain rpn1, stronger effect = lower value 0.0615 | locus YHR030C, strain SLT2, stronger effect = lower value 0.0511 and 0.112 | locus YHR079C, strain IRE1 (second series), stronger effect = lower value 0.0572 | locus YHR079C, strain IRE1, stronger effect = lower value 0.12 | locus YHR094C, strain hxt1, stronger effect = lower value 0.0582 | locus YHR129C, strain ARP1, stronger effect = lower value 0.0567 | locus YHR142W, strain chs7, stronger effect = lower value 0.0763 | locus YHR200W, strain rpn10, stronger effect = lower value 0.0605 | locus YIL066C, strain RNR3, stronger effect = lower value 0.059 | locus YIL073C, strain SPO22, stronger effect = lower value 0.112 | locus YIL125W, strain kgd1, stronger effect = lower value 0.0567 | locus YIR030C, strain dcg1, stronger effect = lower value 0.0603 | locus YJL092W, strain hpr5, stronger effect = lower value 0.0589 | locus YJL095W, strain BCK1 (second series), stronger effect = lower value 0.0569 | locus YJL095W, strain BCK1, stronger effect = lower value 0.0577 and 0.107 | locus YJL115W, strain asf1, stronger effect = lower value 0.0743 | locus YJL129C, strain trk1, stronger effect = lower value 0.0912 | locus YJL134W, strain LCB3, stronger effect = lower value 0.0514 | locus YJL154C, strain vps35, stronger effect = lower value 0.0614 | locus YJL164C, strain tpk1, stronger effect = lower value 0.0658 | locus YJL166W, strain qcr8, stronger effect = lower value 0.0602 | locus YJL168C, strain set2, stronger effect = lower value 0.0596 | locus YJL187C, strain SWE1 (second series), stronger effect = lower value 0.0495 | locus YJL187C, strain SWE1, stronger effect = lower value 0.0566 | locus YJR043C, strain POL32, stronger effect = lower value 0.069
